This is an account of results in PubChem BioAssay (NCATS).

Records with an inconclusive call do not appear. A number with no mark means an inactive call. Activity calls are given as the source filed them. The call rests on the fitted dose curve; in most records, active means well fitted curve in the direction sought with a large enough effect; inconclusive means small, poorly fitted or top-dose-only effect, or another doubt; inactive means no such curve, though single readings can be large; an effect the other way counts as inactive or inconclusive.

In one assay the test system is CRL-7250. The assay can be described thus: Cytotoxic Profiling of Annotated Libraries Using Quantitative High-Throughput Screening (AID 1296008). Further: nearly all actives have a fitted effect of over 60% in size. Further: potency means the concentration at half of the fitted maximal effect. Conditions: Five cell lines viability, CellTiter-Glo ATP luminescence, 48-72 h; max response: active compounds read low. A digest of the protocol: (§1)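 Compounds were pin-transferred onto cells and incubated 48 or 72 hr at 37 degree Celsius, 95% humidity. CellTiter-Glo was added, plates sat 10 min at room temperature, then ATP-coupled luminescence was imaged as the viability read-out.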

Assay [1] concerns HaCat. Described as above. The note with it: Five cell lines viability, CellTiter-Glo ATP luminescence, 48-72 h; max response: active compounds read low. A digest of the protocol:
as §1

The next assay relates to KB-3-1. Described as above. The note with it: Five cell lines viability, CellTiter-Glo ATP luminescence, 48-72 h; max response: active compounds read low. The method in brief: as §1
The next assay concerns NIH3T3. The description is as above. Conditions: Five cell lines viability, CellTiter-Glo ATP luminescence, 48-72 h; max response: active compounds read low. A digest of the protocol:
as §1

The test system of assay [2] is HACAT. The assay can be described thus: qHTS assay to identify novel small-molecules to repurpose for Merkel cell carcinoma treatment (AID 1296009). Further: nearly all actives have a fitted effect of over 60% in size. The note with it: MCC and control cell lines, CellTiter-Glo viability, 72 h; at 44.8 µM (top of the series) unless noted. A digest of the protocol: (§2)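 Luminescence from CellTiter-Glo, read 10 min after addition at room temperature, reported viability following a 72 hr, 37 degree celsius treatment with NPC or MIPE compounds in titration; values normalized to plate controls.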

The subject of another assay is MCC-13. Described as above. The note with it: MCC and control cell lines, CellTiter-Glo viability, 72 h; series mostly up to 46 µM. The method in brief:
as §2

In another assay the test system is MCC-26. The description is as above. The note with it: MCC and control cell lines, CellTiter-Glo viability, 72 h; series mostly up to 46 µM. A digest of the protocol:
as §2

A further assay concerns MKL-1. Described as above. Conditions: MCC and control cell lines, CellTiter-Glo viability, 72 h; series mostly up to 46 µM. A digest of the protocol: as §2
Another assay has as its system MKL-2. Described as above. Conditions: MCC and control cell lines, CellTiter-Glo viability, 72 h; series mostly up to 46 µM. A digest of the protocol:
as §2

Another assay concerns UISO. Described as above. The note with it: MCC and control cell lines, CellTiter-Glo viability, 72 h; series mostly up to 46 µM. A digest of the protocol: as §2
Another assay deals with C33A. Put plainly: Primary qHTS to identify gynecologic anti-cancer compounds using libraries of approved drugs and bioactive compounds (AID 1345084). Further: nearly all actives have a fitted effect of over 55% in size. Conditions: Gynecologic cancer cell panel viability, ATPlite luminescence, 48 h; series mostly up to 57.5 µM. The method in brief: (§3)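 Cells, 1,000 per well, plated 16 h, then exposed 48 h at 37 C to compounds. Viability by ATPlite luminescence after 15 min at room temperature.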

In the next assay the test system is CAOV3. Described as above. The note with it: Gynecologic cancer cell panel viability, ATPlite luminescence, 48 h; series mostly up to 57.5 µM. A digest of the protocol: as §3
In a further assay the test system is CASKI. Described as above. The note with it: Gynecologic cancer cell panel viability, ATPlite luminescence, 48 h; series mostly up to 57.5 µM. A digest of the protocol:
as §3

A further assay deals with Es-2. Described as above. Conditions: Gynecologic cancer cell panel viability, ATPlite luminescence, 48 h; series mostly up to 57.5 µM. A digest of the protocol:
as §3

The subject of the next assay is HeLa. Described as above. The note with it: Gynecologic cancer cell panel viability, ATPlite luminescence, 48 h; series mostly up to 57.5 µM. The method in brief:
as §3

In the next assay the test system is HEK293. The assay can be described thus: Cytotoxic Profiling of Annotated Libraries Using Quantitative High-Throughput Screening (AID 1296008). Further: nearly all actives have a fitted effect of over 60% in size. Further: potency means the concentration at half of the fitted maximal effect. The note with it: Five cell lines viability, CellTiter-Glo ATP luminescence, 48-72 h; max response: active compounds read low. The method in brief: as §1
A further assay concerns WaGa. The assay can be described thus: qHTS assay to identify novel small-molecules to repurpose for Merkel cell carcinoma treatment (AID 1296009). Further: nearly all actives have a fitted effect of over 60% in size. Conditions: MCC and control cell lines, CellTiter-Glo viability, 72 h; series mostly up to 46 µM. A digest of the protocol:
as §2

The subject of a further assay is HEK293T. The description is as above. Conditions: MCC and control cell lines, CellTiter-Glo viability, 72 h; at 44.8 µM (top of the series). A digest of the protocol:
as §2
On the % scale 0 is the no-effect control and ±100 the full control effect.

On to `CC(C)=C[C@@H]1[C@@H](C(=O)OCc2coc(Cc3ccccc3)c2)C1(C)C`, for which the max response with CRL-7250 was 2.34%; in the assay with KB-3-1, 6.83%; in the assay with NIH3T3, -1.15%. The call with HaCat [1] and with HACAT [2] was inactive. Besides, the Potency result in the assay on MCC-13, in the assay on MCC-26, with MKL-1, with MKL-2, in the assay with UISO and with C33A was “inactive” each time. The Potency result in the assay with CAOV3, in the assay with CASKI, in the assay with Es-2 and in the assay on HeLa was “inactive” each time.
`ClCc1cccc(Cl)c1`: the max response is -10.5% with CRL-7250, -1.26% in the assay with HEK293, 1.97% in the assay on HaCat [1] and 0.768% with NIH3T3. The Potency entry with MCC-13, in the assay with MCC-26, with MKL-1, with MKL-2, in the assay on UISO and with WaGa was “inactive” in each case. The Potency result with C33A, in the assay on CAOV3, in the assay with CASKI, in the assay on Es-2 and in the assay on HeLa was “inactive” throughout.
As for `Nc1ccccc1C(=O)OCC(O)CO` (stereo not drawn), the max response in the assay with CRL-7250 is 1.8%; in the assay on NIH3T3, -1.39%. Moreover, the outcome with HEK293 and with HEK293T was inactive. Besides, the Potency entry in the assay on MCC-13, in the assay with MCC-26, in the assay with MKL-1, in the assay on MKL-2, with UISO and in the assay with WaGa was “inactive” each time. In addition, the Potency entry in the assay with C33A, with CAOV3, in the assay on CASKI, in the assay on Es-2 and with HeLa was “inactive” in each case.
For `CCS(=O)(=O)C(C)(C)S(=O)(=O)CC`, the max response with CRL-7250 is -10.9%; in the assay with HEK293 it was 1.49%; with KB-3-1, 3.51%; in the assay on NIH3T3, -2.98%. Moreover, the Potency entry with MCC-13, with MCC-26, in the assay on MKL-1, in the assay with MKL-2, with UISO and with WaGa was “inactive” in each case. Besides, the Potency entry with C33A, with CAOV3, with CASKI, in the assay with Es-2 and with HeLa was “inactive” in each case.
Consider `CN1C(=O)[C@@H](NC(=O)c2cc3ccccc3[nH]2)N=C(c2ccccc2)c2ccccc21`, for which the values for the max response with CRL-7250 and in the assay on KB-3-1 were -23.4% and 1.71%, respectively. Moreover, the Potency with HEK293 was 11.9 µM (active). Also, the Potency entry in the assay on MCC-13, in the assay with MKL-1, in the assay with MKL-2, in the assay on WaGa, in the assay on C33A and in the assay with HeLa was “inactive” each time.
As for `CC[C@]1(O)CC[C@H]2[C@@H]3CCC4=CCCC[C@@H]4[C@H]3CC[C@@]21C`, the max response is -110% in the assay with CRL-7250 and -119% in the assay on HEK293. Further, the Potency result in the assay with MCC-26, with MKL-1, in the assay on MKL-2, in the assay on WaGa and with CASKI was “inactive” in each case.
As to `CCN(CC)Cc1nccn1-c1ccc([N+](=O)[O-])cc1C(=O)c1ccccc1Cl`, the values for the max response with CRL-7250, in the assay on KB-3-1 and in the assay on NIH3T3 were -12.2%, -4.42% and -7.47%, respectively. Further, the result in the assay with HaCat [1] and in the assay with HACAT [2] was inactive. The Potency result with MCC-13, in the assay with MCC-26, with MKL-1, with MKL-2, in the assay on UISO and with WaGa was “inactive” each time. Further, the Potency result in the assay with C33A, in the assay on CAOV3, in the assay with CASKI, in the assay on Es-2 and in the assay with HeLa was “inactive” each time.
On to `C[C@H]1C(=O)O[C@@H]2CCN3CC=C(COC(=O)[C@](C)(O)[C@]1(C)O)[C@H]23`, for which the max response with CRL-7250 is -23.7%; with KB-3-1, -11.3%; with NIH3T3, -4.3%. For the same molecule, the outcome in the assay with HaCat [1] and with HACAT [2] was inactive. For the same molecule, the Potency entry in the assay with MCC-13, in the assay on MCC-26, in the assay with MKL-1, with MKL-2, in the assay on UISO and with WaGa was “inactive” throughout. The Potency result in the assay with C33A, in the assay with CAOV3, with CASKI, in the assay with Es-2 and in the assay with HeLa was “inactive” each time.
